# Results: the supplement of paper PMC6555819
# Legend:
# Experiment in all cases: PBM binding z-score (relative to random genomic background probes); higher = stronger binding; sequences stand for … in GC…GCGATTGACAGCGTAGAATGAAGG
# [1] = tested on: FXR:RXRa (NR concentration 270 nM, RXRa partner concentration 90 nM)
# Summary of the method: (§1)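 Random background probes are the reference for binding z-scores. These scores derive from regression-normalized fluorescence on custom Agilent 4×180K protein-binding microarrays incubated 1 h with ligand-free nuclear receptor dimers. Binding was detected with antibodies against each partner (one per run).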
# [2] = tested on: LXRa:RXRa (NR concentration 270 nM, RXRa partner concentration 90 nM)
# Summary of the method: as §1
# [3] = tested on: LXRa homodimer (NR concentration 270 nM)
# Summary of the method: as §1
# [4] = tested on: LXRb:RXRa (NR concentration 270 nM, RXRa partner concentration 90 nM)
# Summary of the method: as §1
# [5] = tested on: LXRb homodimer (NR concentration 270 nM)
# Summary of the method: as §1
# [6] = tested on: PPARa:RXRa (NR concentration 270 nM, RXRa partner concentration 90 nM)
# Summary of the method: as §1
# [7] = tested on: PPARg:RXRa (NR concentration 180 nM, RXRa partner concentration 90 nM)
# Summary of the method: as §1
# [8] = tested on: PPARg:RXRa 270nM:90nM, anti-RXR (NR concentration 270 nM, RXRa partner concentration 90 nM)
# Summary of the method: as §1
# [9] = tested on: PPARg:RXRa 30nM:10nM, anti-RXR (NR concentration 30 nM, RXRa partner concentration 10 nM)
# Summary of the method: as §1
# [10] = tested on: PPARg:RXRa 90nM:30nM, anti-RXR (NR concentration 90 nM, RXRa partner concentration 30 nM)
# Summary of the method: as §1
Sequence,PBM binding z-score [1],PBM binding z-score [2],PBM binding z-score [3],PBM binding z-score [4],PBM binding z-score [5],PBM binding z-score [6],PBM binding z-score [7],PBM binding z-score [8],PBM binding z-score [9],PBM binding z-score [10]
AGTTAAAGTTCATCTAGGTAACGTAAGATATGCT,6.36,6.33,5.76,3.75,2.33,4.67,4.77,4.99,2,4.03
ACAGACAGGGGATGAAGGTAACTCAGGCTATCAT,0.0429,-0.217,-0.0262,0.454,0.563,0.414,0.8,-0.0093,-0.0639,-0.0825
CAAACAGGGTCAGCTAGGCCAGAGTAGGGACGGC,4.65,2.73,-0.316,2.21,0.0212,4.47,3.5,3.57,0.838,2.35
TAGCCTAGGTCAGATCGGGCCATTATACGCTATA,2.53,1.3,-0.125,1.07,-0.132,1.55,0.711,0.523,-0.272,0.0184
TAGCCTAGGTCAATGGGCCAGTATAGTACGCATC,3.09,2.16,-0.016,1.51,-0.146,3.27,2.95,2.83,0.834,1.67
TATACAGGGTCAAAGGCCAGAGGACGAATGTCGA,7.18,6.58,2.34,4.72,2.59,5.98,8.38,7.61,5.3,7.21
TCTGCTAGGTCAGTTGGTCAGCGAACGAGCTGCC,1.05,0.587,-0.495,0.166,0.433,1.57,0.47,1.87,1.06,1.38
AGAATGAGGTTAAGATCAGGGTAACAGAATACAT,2.5,2.47,0.0614,2.01,-0.068,3.68,2.64,2.66,0.832,1.9
GCTAGTTGGTCACTAAAAGGTCACACACCGGTCG,3.49,4.28,4.38,4.27,0.864,4.44,2,3.69,0.993,2.6
GGAACGAGGGCAAAGTTGATACCATCTGTCGACG,1.54,1.06,0.172,1.17,-0.157,4.04,6.72,6.85,6.52,7.6
CCTACCAGGCCAATCTGGGTCACTCAAGGCTTGA,1.15,1.52,0.0755,1.01,-0.051,2.92,2.3,2.4,-0.0148,1.57
GCGTATAGGTAATACAAGGTGAAAGTCCGATTGT,1.84,2.57,0.196,0.896,-0.616,1.37,0.763,0.855,0.307,0.925
GGAACGAGGGCATTAGAGTTGATAGCATGGCGAT,0.899,2.35,-0.104,0.257,-0.699,1.22,0.982,0.676,0.105,0.129
TTACCAAGGTGAAGGACGTTGATCCCTCTGTAGA,0.74,0.584,-0.361,0.414,-0.656,1.21,0.633,1.19,0.789,1.17
TCTAGGTGGTCACGGAGGTCACACACGACGGGTA,3.81,3.68,2.06,3.28,0.0895,4.01,3.58,4.2,3.06,3.96
CCGACTGGGGCATAAGGTTACCATTAGCCAGCCC,0.294,0.416,-0.399,0.617,-1.38,1.85,2.02,3.12,0.689,2.57
ATCTCTAGGTAAAAGTTCAGTAAATCCCGAGGAT,0.994,1.49,1.5,1.29,1.31,4.43,7.76,7.37,6.62,8.13
CCTCTGAGGACAGAAGGTCAGAGCTGTCCGCTTT,2.01,1.73,0.0206,1.25,-0.446,2.02,0.0496,1.3,-0.534,0.582
CCGTCTGGGGCATAAGGTTACCATAAGCCAGCCC,0.562,2.1,-0.402,0.847,-1.32,1.78,1.29,2.07,0.233,1.54
AGAATGAGGTTTTTAAGATCAGGGAATTGCGGTC,-0.295,-0.436,-0.308,-0.234,-0.216,0.0197,0.144,0.00452,0.119,-0.139
CCTGCTATGTCATGGTCAGCTAATCTACAGTATG,0.128,-0.0634,-0.269,-0.0445,-0.226,-0.318,0.0811,-0.104,0.0801,0.346
TCTAGCAGGCCAGCGGGTCACTCAAGAGGTACGG,0.662,0.558,-0.567,0.777,-0.97,1.92,0.601,1.74,1.72,1.65
TCGAGTGGGTTAGGGGCATTCAGAATGGCGTCGA,0.437,0.401,0.0912,1.41,0.759,1.46,0.402,1.73,0.9,1.31
AGTCAAAGTTCAATAGGTAACGTAAGATTCAGCT,5.27,5.09,3.45,3.08,1.59,4.37,5.82,5.74,2.88,4.97
TGGCCTAGGTCATTCAGGGGCCAGTATAGAAAGC,4.69,3.39,0.183,2.3,0.0581,3.59,2.15,2.33,0.133,1.5
